These results are taken from PubChem BioAssay (NCI).

Each structure is given as a SMILES string. The panel holds about 79,000 compounds, 15% with a hit somewhere; the sample as a whole holds those more often. Values without a mark were called inactive. Activity calls are given as the source filed them. No stated cut-off is given here; in the data, active means growth inhibition above about 70%; inactive means the rest.

A short description of the assay: NCI Yeast Anticancer Drug Screen. Data for the rad50 strain (AID 155).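 Further: 0% = growth of vehicle-only cultures of the same strain.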 To be noted: S. cerevisiae rad50 strain growth inhibition; at 50.0 µM; stronger effect = higher value. The procedure, abridged: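 Yeast carrying a defined DNA repair defect were exposed to test compounds, and growth was compared with vehicle-treated controls to give percent inhibition.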
For the compound `COc1ccc2ncc(COC(=O)Nc3ccccc3)c(COC(=O)Nc3ccccc3)c2c1`, the growth inhibition was 22%. As to `Ic1ccccc1/C=C/c1ccccn1`, the growth inhibition is 14.6%.

Turning to `NC(CC(=O)O)C(=O)OCc1cccc(N=Nc2ccccc2)c1` (centres undefined), the growth inhibition is 7.8%.

As to `O=C(Cc1ccccc1)N/N=C(/c1nc2ccc([N+](=O)[O-])cc2[nH]c1=O)C(O)c1ccco1` (centres undefined), the growth inhibition is -0.95%. The value for `NC(=O)C[n+]1cccc(C(=O)Nc2ccc(Cl)cc2)c1` was 2.3%; that for `[C-]#[N+]C(=C\c1ccc(O)cc1)/C(=C/c1ccc(O)cc1)[N+]#[C-]` was 97.8% (active); that for `CCCCNCCCC(C(=O)O)c1ccccc1` (centres undefined) was 2.1%. In the case of `BrC1CC2CC1C1C2CC2OC21` (centres undefined) it was -26.9%. In the case of `CN(C)CCCn1c2ccccc2c2cnccc21` it was 0.5%; in that of `N#Cc1cnn2ccn(C3OC(CO)C(O)C3O)c12` (centres undefined), -42.8%; in that of `CCC(=O)NCCCCCN1CCCCC1`, 8.55%. For the compound `Cc1ccc2c(c1)[nH]c(=S)n2/C=C1\C(=O)Oc2ccccc2C1=O`, the growth inhibition is -43.8%. The value for `O=C(OCC(Br)C(Br)c1ccccc1)c1ccccc1` (centres undefined) was -13.3%; that for `CCCOCOCCC` was -22.5%. As to `S=c1nc[nH]c2c1CN(Cc1ccccc1)CC2`, the growth inhibition is -43.6%. With `N#C/C(=C\C=C\c1ccccc1)C(N)=O`, the growth inhibition is -57.8%. For the compound `CCOC(=O)C(NC(=O)OC(C)(C)C)C(=O)OCC`, the growth inhibition is -43.2%. In the case of `CC1(C)COC(=O)/C1=C/C#N` it was 5.1%. On to `CN(C(=O)C1C2c3ccccc3C(c3ccccc32)C1C(=O)N(C)c1ccccc1)c1ccccc1` (centres undefined), for which the growth inhibition is 29.4%.
